Screening data (PubChem BioAssay)
An excerpt weighted towards active compounds, which were near 2.5% of everything screened.
Cruzain inh Det: blocks cruzain activity in presence of Triton detergent | P25779 | purified cruzain, Z-FR-AMC fluorescence, 0.01% Triton | Potency, µM, hits mostly inhibitors | 0.43% of 200,000 active | AID 1478; note: nearly all actives have a fitted effect of over 40% in size
Target sequence (P25779 123-467 limits assumed): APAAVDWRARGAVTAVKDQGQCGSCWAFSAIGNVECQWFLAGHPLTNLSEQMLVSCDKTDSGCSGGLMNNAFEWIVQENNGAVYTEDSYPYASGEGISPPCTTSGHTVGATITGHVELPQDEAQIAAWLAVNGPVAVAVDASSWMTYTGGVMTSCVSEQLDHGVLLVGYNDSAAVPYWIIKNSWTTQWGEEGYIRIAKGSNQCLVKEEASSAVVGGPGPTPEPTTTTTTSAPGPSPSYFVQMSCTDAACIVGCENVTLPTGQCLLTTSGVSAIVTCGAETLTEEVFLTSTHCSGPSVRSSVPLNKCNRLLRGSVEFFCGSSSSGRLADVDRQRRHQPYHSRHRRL
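Detergent-containing arm of a paired screen for aggregation-based inhibition: 0.01% Triton X-100 present. Cruzain at 1.5 nM cleaved 2 uM Z-FR-AMC at pH 5.5 with 5 mM DTT; AMC fluorescence gain over 60 s measured activity.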
Cruzain inh noDet: blocks cruzain activity in detergent-free assay | Potency, µM, usual class: inhibitors | AID 1476 | 2.3% of 200,000 active | purified cruzain, Z-FR-AMC fluorescence, no detergent; note: nearly all actives have a fitted effect of over 40% in size
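Purified cruzain at 1.5 nM, pre-incubated 15 min with compound at room temperature in 100 mM sodium acetate pH 5.5, 5 mM DTT, 0.00005% Triton X-100. Reaction started with 2 uM Z-FR-AMC; AMC fluorescence increase over 60 s gives rate.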
A number is an active result; n = inactive; u = inconclusive. Calls come from the whole dose curve; as a rule, active = well fitted curve in the direction sought with a large enough effect; inconclusive = small, poorly fitted or top-dose-only effect, or another doubt; inactive = no such curve, though single readings can be large; an effect the other way counts as inactive or inconclusive.

SMILES	Cruzain inh Det	Cruzain inh noDet
CCS(=O)(=O)c1c(Nc2cc(C)ccc2C)sc(C(=O)c2ccccc2)c1N	n	n
O=C(c1ccc(CSc2nc3ccncc3n2Cc2cccc(F)c2)cc1)N1CCCCC1	n	n
Cc1ccc(SC/C(O)=C(\C#N)c2nc3ccccc3s2)cc1	n	25µM
CN1/C(=C\C(=O)c2cccs2)C(C)(C)c2ccccc21	n	n
CC(C)(C)C1CCc2nc(NC(=O)c3cccc(Cl)c3)sc2C1 (centres undefined)	n	n
CCCCc1ccc(C2C(C#N)=C(N)SC(N)=C2C#N)s1	u	32µM
O=[N+]([O-])c1ccc(N2CCNCC2)cc1NC1CC1	n	n
N#Cc1nc(-c2ccco2)oc1N1CCN(c2cccc(Cl)c2)CC1	n	u
O=C(NCc1ccc(Cl)cc1)c1cnc(N2CCCCC2)c2ccccc12	n	n
Cc1ccc(Cl)cc1	n	n
Cc1cc(/C=N/NC(N)=S)c(C)n1-c1ccc(Cl)cc1	28µM	u
O=C(CN1CCN(c2nc(-c3ccc(F)cc3)cs2)CC1)Nc1ccc2c(c1)OCO2	n	25µM
COc1ccc(N2CCN(C(=O)CSc3nnc4c5cc(C)ccc5n(C)c4n3)CC2)cc1	n	u
CCOc1ccc(N2CC(NC(=O)/C=C\c3ccc4c(c3)OCO4)CC2=O)cc1 (centres undefined)	n	n
Nc1nc2c(ncn2C2OC(CO)CC2O)c(=O)[nH]1 (centres undefined)	n	n
NS(=O)(=O)c1nc(S(=O)(=O)O)c2[nH]cnc2n1	n	n
O=C(/C=C\Nc1cccc(F)c1)c1ccc2c(c1)OCO2	n	25µM
Cc1ccc(C(=O)NCC(=O)OCC(=O)Nc2cc(C)c(C)cc2[N+](=O)[O-])cc1	8.9µM	10µM
COc1ccc(Cl)cc1NC(=O)COC(=O)CNC(=O)c1ccc([N+](=O)[O-])c(C)c1	20µM	u
CNC(=S)N/N=C/c1cn(CCOc2cccc(OC)c2)c2ccccc12	n	25µM
CC(C)(C)c1ccc(C2Sc3ccccc3NC3=C2C(=O)c2ccccc23)cc1 (centres undefined)	n	7.9µM
NC(=NC1C2CC3CC(C2)CC1C3)Nc1ccc(I)cc1 (centres undefined)	n	n
CNC(=O)C1CCC(Cn2c(=O)[nH]c3ccsc3c2=O)CC1 (centres undefined)	n	n
O=C1CSC2(C(=O)N(Cc3ccccc3F)c3ccccc32)N1c1ccc(F)cc1 (centres undefined)	n	n
CC(=O)N1CC[n+]2c(-c3ccc(Cl)cc3)csc21	u	n
SMILES	Cruzain inh Det	Cruzain inh noDet
CN(C)c1ccc(-c2nnn(CC(=O)N3c4ccccc4CCc4ccccc43)n2)cc1	n	32µM
O=C(Oc1ccc2c(c1)O/C(=C\c1ccncc1)C2=O)c1ccccc1	n	n
N#CC[N+]1(Cc2ccccn2)CCCC1	n	n
COc1ccccc1-c1nc(C#N)c(N2CCN(C(c3ccccc3)c3ccccc3)CC2)o1	25µM	7.9µM
COCC(=O)OCC(=O)Nc1cc(C)c(C)cc1[N+](=O)[O-]	n	n
C=CCNc1sc(C(=O)c2ccc(Br)s2)c(N)c1C#N	n	16µM
c1ccc(B2OC[C@@H]3OB(c4ccccc4)O[C@H]([C@@H]4COB(c5ccccc5)O4)[C@@H]3O2)cc1	n	n
CC(=O)OCC(N)C(=O)c1ccccc1 (centres undefined)	n	n
Cc1cc(C)cc(NC(=O)C2CC(=O)N(c3ccccc3)C2)c1 (centres undefined)	n	n
N#Cc1c(NC(=O)CCC(=O)O)ccc2ccccc12	n	n
Cc1ccsc1/C=C1\Oc2cc(OCC(=O)c3ccccc3)ccc2C1=O	n	13µM
Cc1nc2nc(NCc3ccc(Br)cc3)[nH]n2c(=O)c1Cc1ccccc1	n	n
N#Cc1nc(-c2ccco2)oc1N1CCN(C(c2ccccc2)c2ccccc2)CC1	n	u
Cc1ccc(NC(=O)c2sc3ccccc3c2Cl)nc1	n	n
COc1ccccc1-c1nc(C#N)c(N2CCN(c3cccc(Cl)c3)CC2)o1	22µM	u
COc1ccc(/C=N/NC(=O)c2[nH]c3ccc(Br)cc3c2-c2ccccc2)cc1	n	u
CN1/C(=C\C(=O)Nc2ccc(Cl)cc2)C(C)(C)c2ccccc21	n	n
CN(C)C(=O)CSc1nnc([C@@H](N)Cc2ccccc2)o1	20µM	25µM
CCC1=C2CC[C@H]3C(=O)N(c4ccccc4)C(=O)[C@H]3[C@H]2[C@@]2(Cc3ccccc3)C(=NCCc3c[nH]c4ccccc34)OC(=O)N2C1=O	n	n
Cc1nc(NC(=O)c2ccc(-c3cc4ccccc4oc3=O)cc2)ccc1Br	n	u
CS(=O)(=O)N1CCN(c2ccccc2NC(=O)c2ccc3ccccc3c2)CC1	n	20µM
CC(C)C[C@H](NC(=O)C1OC1C(=O)O)C(=O)NCCCCN=C(N)N (some centres undefined)	0.079µM	0.04µM
Nc1ccc(S(=O)(=O)c2ccc(NCN3C(=O)NC(=O)C(=O)C3=O)cc2)cc1	n	n
O=C(/C=C/c1ccccc1)Nc1nc(-c2cccs2)ns1	n	20µM
